Some test systems named below: K-562 leukemia; MALME-3M melanoma; MDA-MB-231 breast; RXF 393 renal; SF-268 CNS; SF-295 CNS; SF-539 CNS; UACC-257 melanoma; M14 melanoma; HCT-15 colon; HT29 colon; SNB-19 CNS; U251 CNS; PC-3 prostate; SK-MEL-5 melanoma; UACC-62 melanoma; LOX IMVI melanoma; SK-MEL-28 melanoma; SK-MEL-2 melanoma; SNB-75 CNS.
Common to all, as to assay: NCI-60 one-dose screen, 48 h (100 = growth as untreated, 0 = no growth, -100 = all killed)
Settings in all cases: 10 µM unless noted

About 83,000 compounds went through this panel and 20% of them were active in at least one assay; those are over-represented in the sample as a whole.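 The test compound was applied at a single concentration to cells in 96-well plates for 48 hours, and percent growth was recorded.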 A number with no mark means an inactive call. Calls of active or inactive are those of the source. How the source made its calls: active means growth percent below 10; inactive means the rest.

In the case of `COc1ccc(C2CC(c3ccc(OC)c(OC)c3)=NN2C(=O)c2cc(OC)c(OC)c(OC)c2)c(OC)c1` (configuration not stated), the growth in the test on K-562 leukemia is 51.3%; with MALME-3M melanoma, 86.7%; with MDA-MB-231 breast it was 90.3%; in the test with RXF 393 renal it was 48.6%; in the test with SF-268 CNS it was 82%; in the test on SF-295 CNS it was 31%. The growth was 64.4% in the test with SF-539 CNS; 61.7% in the test with UACC-257 melanoma; 63.9% with M14 melanoma; 67.4% in the test with HCT-15 colon; 59.9% in the test on HT29 colon; 91.8% in the test on SNB-19 CNS. In addition, the growth in the test on U251 CNS was 80.6%; in the test with PC-3 prostate it was 64.3%; in the test with SK-MEL-5 melanoma it was 42%; with UACC-62 melanoma, 58%; with LOX IMVI melanoma, 56.6%; in the test on SK-MEL-28 melanoma, 80.2%. Besides, in the test on SK-MEL-2 melanoma, the growth was 68.2%.

Consider `COc1c(C)c2c(c(O)c1C/C=C(\C)CCC(=O)OCCN1CCOCC1)C(=O)OC2`, for which the growth with K-562 leukemia is 25.5%; with MALME-3M melanoma it was 38.8%; in the test with MDA-MB-231 breast it was 37.9%; with RXF 393 renal, 51.9%; with SF-268 CNS, 28.9%; in the test on SF-295 CNS, 18.2%. For the same molecule, the growth in the test with SF-539 CNS was 34.7%; with UACC-257 melanoma it was 7.21% (active); with M14 melanoma, 19.8%; with HCT-15 colon, 15.5%; in the test on HT29 colon it was 1.17% (active); in the test on SNB-19 CNS, 28%. Moreover, the growth is 14.7% with U251 CNS; 23.2% in the test with PC-3 prostate; 23.6% in the test on UACC-62 melanoma; 18.4% in the test on LOX IMVI melanoma; 35.8% in the test with SK-MEL-28 melanoma; 25.7% in the test with SK-MEL-2 melanoma.

`O=C(Nc1ccc(Oc2ccc(NC(=O)Nc3ccc([N+](=O)[O-])cc3)cc2)cc1)Nc1ccc([N+](=O)[O-])cc1`: the growth in the test on K-562 leukemia is -4.47% (active); in the test on MALME-3M melanoma, -3.45% (active); in the test with MDA-MB-231 breast, 35.1%; in the test on RXF 393 renal, 28.7%; with SF-268 CNS it was 19.7%; in the test with SF-295 CNS it was 22%. Moreover, the growth in the test on SF-539 CNS is 24.9%; in the test with UACC-257 melanoma, -20.9% (active); in the test with M14 melanoma, 5.41% (active); in the test on HCT-15 colon it was 10.3%; in the test with HT29 colon, 8.5% (active); in the test on SNB-19 CNS, 29.7%. In addition, the growth in the test with U251 CNS was 17.6%; in the test with SK-MEL-5 melanoma, -76.1% (active); with UACC-62 melanoma, 15.6%; in the test on LOX IMVI melanoma it was 12.4%; in the test on SK-MEL-28 melanoma, 24.8%; with SK-MEL-2 melanoma, -27.5% (active).

Regarding `CC(c1ccccn1)C(C)(O)C(C)c1ccccn1` (configuration not stated), the growth in the test on K-562 leukemia is 103%; in the test on MALME-3M melanoma, 121%; in the test on MDA-MB-231 breast, 92.8%; with RXF 393 renal, 115%; in the test with SF-268 CNS, 100%; with SF-295 CNS, 107%. In addition, the growth was 99.7% in the test on SF-539 CNS; 99.8% in the test with UACC-257 melanoma; 90.6% with M14 melanoma; 97.4% with HCT-15 colon; 98.9% in the test with SNB-19 CNS; 98.7% in the test with U251 CNS. The growth with PC-3 prostate was 98.9%; in the test on SK-MEL-5 melanoma, 105%; in the test with UACC-62 melanoma it was 95.6%; in the test on LOX IMVI melanoma, 95.6%; with SK-MEL-28 melanoma it was 111%; with SK-MEL-2 melanoma, 105%.

In the case of `O=C(CCc1nnc(SCc2ccccc2)s1)c1nc2ccccc2[nH]1`, the growth in the test on K-562 leukemia was 80.2%; in the test on MALME-3M melanoma, 83.8%; in the test with MDA-MB-231 breast it was 77.9%; with RXF 393 renal, 108%; in the test on SF-268 CNS it was 100%; with SF-295 CNS, 92.1%. Also, the growth in the test on SF-539 CNS was 109%; with UACC-257 melanoma, 111%; in the test on M14 melanoma it was 108%; in the test on HCT-15 colon it was 81%; with SNB-75 CNS, 90.5%; in the test with SNB-19 CNS, 93.2%. For the same molecule, the growth in the test with U251 CNS is 89.6%; in the test with SK-MEL-5 melanoma, 99.4%; in the test with UACC-62 melanoma, 84.8%; in the test on SK-MEL-28 melanoma, 108%.

In the case of `COc1cccc2c1O/C(=C\c1c([N+](=O)[O-])ncn1C)C2=O`, the growth in the test on K-562 leukemia was 89.9%; in the test on MALME-3M melanoma, 92.4%; with MDA-MB-231 breast, 119%; in the test with RXF 393 renal it was 113%; in the test with SF-268 CNS, 98.3%; with SF-295 CNS, 98.2%. Further, the growth is 100% in the test on SF-539 CNS; 93.5% with UACC-257 melanoma; 103% in the test on M14 melanoma; 106% in the test with SNB-19 CNS; 97.4% in the test on U251 CNS; -29.8% (active) in the test on PC-3 prostate. Besides, the growth in the test on SK-MEL-5 melanoma is 102%; in the test with UACC-62 melanoma it was 109%; in the test with LOX IMVI melanoma, 85.2%; with SK-MEL-28 melanoma, 106%; in the test with SK-MEL-2 melanoma it was 97.6%.

On to `C=C(C)[C@@H]1C[C@H](O)Cc2cc(Cl)cc(Cl)c2N1`, for which the growth in the test on K-562 leukemia is 103%; in the test on MALME-3M melanoma it was 108%; in the test on MDA-MB-231 breast, 93.6%; in the test with RXF 393 renal, 101%; with SF-268 CNS, 102%; with SF-295 CNS it was 104%. For the same molecule, the growth is 94.5% with SF-539 CNS; 104% in the test on UACC-257 melanoma; 110% in the test with M14 melanoma; 87.4% in the test on SNB-75 CNS; 103% in the test with SNB-19 CNS; 94.7% in the test on U251 CNS. The growth with SK-MEL-5 melanoma is 102%; in the test with UACC-62 melanoma, 95%; in the test on LOX IMVI melanoma, 92.3%; with SK-MEL-28 melanoma, 114%.

Regarding `O=C(/C=C/c1cccnc1)/C=C/c1cccnc1`, the growth in the test on K-562 leukemia was -15.2% (active); in the test with MALME-3M melanoma, -8.19% (active); in the test with MDA-MB-231 breast it was 20.4%; with RXF 393 renal it was -84.9% (active); in the test with SF-268 CNS it was -64% (active); in the test on SF-295 CNS, 41.6%. Also, the growth was -46.1% (active) with SF-539 CNS; 31.2% with UACC-257 melanoma; -47.3% (active) in the test with M14 melanoma; -55.2% (active) in the test on HT29 colon; 24.7% with SNB-75 CNS; 21.5% in the test with SNB-19 CNS. Further, the growth is -34.9% (active) in the test on U251 CNS; 21% in the test on SK-MEL-5 melanoma; -69.4% (active) in the test with UACC-62 melanoma; -84% (active) with LOX IMVI melanoma; -78.4% (active) in the test with SK-MEL-28 melanoma; 64.1% with SK-MEL-2 melanoma.

For the molecule `COc1ccc(OC)c2c1[nH]c(=O)c1c3ccccc3cn21`, the growth in the test with K-562 leukemia is 11.2%; with MALME-3M melanoma, -89.4% (active); with MDA-MB-231 breast, -89.2% (active); with RXF 393 renal it was -79.9% (active); with SF-268 CNS, -64.9% (active); in the test on SF-295 CNS, -76.7% (active). Further, the growth in the test with SF-539 CNS is -98.5% (active); in the test with UACC-257 melanoma, -75.5% (active); with M14 melanoma, -54.3% (active); in the test on SNB-75 CNS it was -77.2% (active); in the test with SNB-19 CNS, -48.4% (active); with U251 CNS, -97% (active). Moreover, the growth with SK-MEL-5 melanoma was -98.8% (active); with UACC-62 melanoma it was -100% (active); with LOX IMVI melanoma it was -84.8% (active); in the test on SK-MEL-28 melanoma, -83.8% (active); in the test on SK-MEL-2 melanoma it was -56.8% (active).

The values above are taken from PubChem BioAssay (NCI).
